Calb FLC = affects C. albicans growth with fluconazole. C. albicans CaCi-2 (fluconazole-resistant clinical isolate) + fluconazole, Alamar Blue growth, 48 h. growth inhibition, % (test concentration not listed). 300,000 compounds, 0.57% hits. AID 1979;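 active means growth inhibition above about 58% in most replicates, limit read from the data, passing the limit was not always enough; inconclusive means exactly half the replicates above a set limit; inactive means most replicates below a set limit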;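 further: all wells also contain fluconazole at 8 µg/ml as a sub-toxic cotreatment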
MPTP block = permeability transition pore inhibition. isolated mouse mitochondria, Ca2+ swelling absorbance, 30 min. inhibition, % at 10 µM. 360,000 compounds, 1.4% hits;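 active means inhibition of 50% or more, scaled per plate between neutral and stimulator controls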
Mdm2 MdmX PPI = human Mdm2/MdmX binding inhibition. O15151+Q00987. AID 485346. 330,000 compounds, 3% hits. SaOS-2 split-luciferase Mdm2/MdmX complementation, luminescence. inhibition, % at 8 µM;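 active means inhibition of at least 50% at 8 µM in the primary screen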
Target sequence (O15151 whole entry, looked up): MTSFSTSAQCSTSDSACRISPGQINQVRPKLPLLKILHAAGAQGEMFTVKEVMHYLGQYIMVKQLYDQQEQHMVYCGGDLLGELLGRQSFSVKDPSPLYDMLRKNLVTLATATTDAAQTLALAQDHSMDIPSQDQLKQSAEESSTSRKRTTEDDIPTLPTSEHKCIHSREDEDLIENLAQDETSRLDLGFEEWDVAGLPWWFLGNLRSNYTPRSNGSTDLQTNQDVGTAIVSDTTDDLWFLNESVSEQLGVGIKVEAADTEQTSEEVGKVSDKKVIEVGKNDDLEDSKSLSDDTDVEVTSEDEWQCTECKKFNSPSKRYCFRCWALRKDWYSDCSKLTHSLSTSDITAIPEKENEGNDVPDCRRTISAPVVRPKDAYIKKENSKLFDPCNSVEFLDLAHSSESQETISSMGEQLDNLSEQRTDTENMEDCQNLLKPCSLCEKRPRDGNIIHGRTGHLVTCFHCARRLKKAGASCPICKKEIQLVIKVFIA
Target sequence (Q00987 whole entry, looked up): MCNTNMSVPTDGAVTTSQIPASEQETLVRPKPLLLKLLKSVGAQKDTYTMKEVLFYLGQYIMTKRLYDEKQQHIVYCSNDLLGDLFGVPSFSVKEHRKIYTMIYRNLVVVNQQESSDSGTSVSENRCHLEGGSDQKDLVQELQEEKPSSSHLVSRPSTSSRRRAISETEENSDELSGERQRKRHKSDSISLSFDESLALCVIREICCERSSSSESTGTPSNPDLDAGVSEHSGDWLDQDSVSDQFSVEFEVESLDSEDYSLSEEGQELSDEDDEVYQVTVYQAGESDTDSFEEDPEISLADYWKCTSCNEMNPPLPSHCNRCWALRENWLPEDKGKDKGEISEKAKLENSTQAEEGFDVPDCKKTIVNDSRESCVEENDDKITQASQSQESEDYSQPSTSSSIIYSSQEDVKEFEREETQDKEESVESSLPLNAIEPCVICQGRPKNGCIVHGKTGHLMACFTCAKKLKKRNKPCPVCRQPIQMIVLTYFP
SKKanGAS inh = inhibitors of SKKanGAS S. pyogenes growth in kanamycin (SK-promoter or general growth effect); BacTiter-Glo, 6 h; inhibition, % at 7.5 µM; 300,000 compounds, 1.3% hits; AID 1662;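 active means mean replicate score, as percent of positive control median, at least 50; inconclusive means mean below 50 but one replicate at or above 50; inactive means mean and every replicate below 50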;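 further: strain carries kanamycin resistance gene driven by streptokinase promoter and grows in 40 µg/ml kanamycin; loss of luminescence reflects streptokinase promoter inhibition or plain growth inhibition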
CSC inhib = cancer stem cell inhibition | cancer stem cell-like cells viability, luminescence | inhibition, % at 7.5 µM | 300,000 compounds, 1.1% hits; in the data active means inhibition above about 75%; inconclusive means no clear call, values can overlap the other calls; tested in HMLE shEcad cells
Beta apoptosis = blocks beta cell apoptosis; INS-1E cytokine-induced death, ATP luminescence, 48 h; percent of positive-control rescue, neutral wells zero; protection from apoptosis, % (test concentration not listed); 300,000 compounds, 0.8% hits;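 active means Every replicate reaches about 75%, or at least half do and their mean reaches it too, limit read from the data; inconclusive means At least half of replicates reach the limit but their mean does not; inactive means Under half of replicates reach the limit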;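 further: higher means more ATP so stronger rescue from cytokine killing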
Each line names hits and unclear results; the compound was inactive in the other large screens. This is a sample that favours compounds with a hit; in the whole collection about 5.4% have one here.

COC(=O)c1ccc(C(=O)OC)c(NC(=O)CSc2cccc[n+]2[O-])c1	Calb FLC 113 (no result: CSC inhib)
CCN(CC(=O)Nc1ccccc1C(F)(F)F)C(=O)c1cc(-c2ccccc2)nn1-c1ccccc1	SKKanGAS inh 51 (no result: CSC inhib)
Cc1cccc(C(=O)Nc2ccc(C(=O)Nc3ccc(O)cc3)cc2)c1	CSC inhib 95
COc1ccc(OC)c(NC(=O)CSc2nnc(-c3cccnc3)s2)c1	Beta apoptosis 99
CCOC(=O)C(C)(C)NS(=O)(=O)c1ccc(Cl)c([N+](=O)[O-])c1	none
CCOC(=O)C1CCN(C(=O)c2ccc3c(c2)NC(=O)/C(=C\c2ccc(C)cc2)S3)CC1	SKKanGAS inh 69
c1ccc(-c2ccc3c(c2)c2c4n3CCN=C4CCC2)cc1	Calb FLC 99 (no result: CSC inhib)
S=c1[nH]nc(COc2ccccc2)n1/N=C/C(Cl)=C/c1ccccc1	CSC inhib 142
CCOc1cc(/C=N/N=C(N)N)ccc1OCc1ccc(Cl)cc1	Calb FLC 105, CSC inhib 106 (no result: Mdm2 MdmX PPI)
Cc1c(-n2cc(C(=O)c3ccccc3O)cc(C#N)c2=O)c(=O)n(-c2ccccc2)n1C	none
CC1(c2ccccc2)CC(C)(C)N2C(=O)C(=O)c3cccc1c32 (configuration not stated)	none
CCOc1cc(C2c3c(n[nH]c3C)C(=O)N2c2ccc(C)cc2)ccc1O (configuration not stated)	none
CCNS(=O)(=O)c1ccc(NC(=S)NCC2CCCO2)cc1 (configuration not stated)	none
COc1ccc(/C(C)=N/NC2=NCCN2)cc1Cl	none
Cc1cccc(C(=O)Nc2ccc(C(=O)/C=C/c3cccnc3)cc2)c1	Beta apoptosis 101 (no result: Mdm2 MdmX PPI)
C/C(NC(=O)c1cccc(F)c1)=C1/C(=O)C[C@@H]2[C@H]1C2(C)C	CSC inhib 92.4
O=c1[nH]c(NCCCO)nc2c1C1(CCCC1)Cc1ccccc1-2	Beta apoptosis 104
CCCc1nc2c(Cl)cc(C(F)(F)F)cn2c1Cc1ccc(OC)cc1C	none (no result: Calb FLC, Mdm2 MdmX PPI, SKKanGAS inh, CSC inhib, Beta apoptosis)
O=C1C2ON(c3ccccc3)C(c3cccnc3)C2C(=O)N1Cc1ccccc1 (configuration not stated)	none
CCCCCCCNC1=CC(=O)CC(c2ccccc2)C1 (configuration not stated)	Beta apoptosis 91.1
CNC(=O)c1c[nH]c2ccc(S(=O)(=O)Nc3ccccc3F)cc2c1=O	none
NC(=S)N/N=C/c1ccc(-c2cc(Cl)c(Cl)cc2Cl)o1	none
O=C(NNC(=S)Nc1ccc(F)c(Cl)c1)c1ccccc1Br	Calb FLC 106.8
Cn1nc(C(=O)NCC(c2cccs2)N2CCOCC2)c2ccccc2c1=O (configuration not stated)	none (no result: Calb FLC, SKKanGAS inh, CSC inhib)
CCC1=NN(C(=O)c2ccccc2O)C(O)(c2ccccc2)C1 (configuration not stated)	Calb FLC 107, SKKanGAS inh 54, CSC inhib 79, Beta apoptosis 87
Cc1cccc(NC(=O)C2C(C(=O)O)C3C=CC2C32CC2)c1C (configuration not stated)	none
CCC(O)CC(C(=O)NNc1ccccc1)C(=O)NNc1ccccc1 (configuration not stated)	Calb FLC 100
O=C1Nc2ccccc2/C1=C/c1ccccc1F	none
CCCn1c(=N)n(CC(=O)c2ccc([N+](=O)[O-])cc2)c2ccccc21	Calb FLC 99
N#C/C(=C/c1ccc(N2CCCCC2)o1)c1cccc(F)c1	none (no result: Beta apoptosis)
CC(=O)N(C1=C(Cl)C(=O)c2ccccc2C1=O)C1CCCCC1	SKKanGAS inh 53
O=C1/C(=C\c2cc(Cl)c(O)c(Cl)c2)SC(=S)N1Cc1ccccc1	SKKanGAS inh 90, CSC inhib 104 (no result: Mdm2 MdmX PPI)
COc1cc(-c2cc(C(=O)Nc3ccc(O)cc3)c3ccccc3n2)cc(OC)c1OC	none
COCCNC(=O)C1(C)CCN(C(=O)c2cc(C)n(C(C)(C)C)n2)C1 (configuration not stated)	none (no result: Calb FLC, Mdm2 MdmX PPI, SKKanGAS inh, CSC inhib, Beta apoptosis)
CC1=NN(c2nc(-c3ccccc3)cs2)C(=O)C1	SKKanGAS inh 66 (no result: CSC inhib)
CC(=O)NS(=O)(=O)c1ccc(N=c2ssc3c2-c2ccc(C)cc2NC3(C)C)cc1	SKKanGAS inh 82
COc1ccc(C(C(=O)NC2CCCC2)N(C(=O)c2snc(-c3ccc(F)cc3)c2N)c2ccc(OC)cc2)cc1 (configuration not stated)	none
COc1ccc(CCC(=O)OCC(=O)Nc2c(C)nn(-c3ccccc3)c2C)cc1	none
N/N=C/C(=N\Nc1ccc(Cl)cc1)C(=O)c1ccncc1	CSC inhib 76
CNC(=O)COC(=O)c1c2c(nc3ccccc13)CCC2	Calb FLC 110
Cc1ccc(-n2c3nc(=O)[nH]c(=O)c-3cc3cc([N+](=O)[O-])ccc32)cc1C	CSC inhib 84
CCOc1ccc(NC(=O)N2CCN(C(=O)c3ccco3)CC2)cc1	none
O=[N+]([O-])c1ccc(O)c(/C=N/NC2=NS(=O)(=O)c3ccccc32)c1	SKKanGAS inh 59
COc1ccccc1NC(=S)N(CCN(C)C)C(C)c1ccncc1 (configuration not stated)	none
COC(=O)c1cc(=O)n(Cc2ccc(F)cc2)c(=Nc2ccccc2)s1	CSC inhib 86.5
COc1ccc(-c2cn(Cc3ccc(C(=O)c4ccccc4)cc3)nn2)cc1	Beta apoptosis 106 (no result: MPTP block)
Cc1cc(N2C(=O)C(O)=C(C(=O)c3cc4ccccc4o3)C2c2cccc(Cl)c2)no1 (configuration not stated)	Calb FLC inconclusive, SKKanGAS inh 83
O=C(NC1CCCCCC1)c1cccnc1Sc1ccccc1	none
COc1ccc(Sc2ccc(NC(=O)c3ccccc3Cl)cc2C#N)cc1	SKKanGAS inh 52 (no result: Beta apoptosis)
CC(=O)Oc1c(C(=O)c2nnc(C)o2)c(=O)n(C)c2ccccc12	none
Cc1sc(NC(=S)NC(=O)c2ccc(C(C)(C)C)cc2)c(C#N)c1C	none
O=Cc1ccc(Sc2nnc(-c3ccccc3)o2)c([N+](=O)[O-])c1	none
CCCn1c(NC(=O)c2ccco2)nc2ccccc21	none
CS(=O)(=O)c1ccc2nc(NC(=O)c3ccc(NS(=O)(=O)c4ccc(F)c(F)c4)cc3)sc2c1	SKKanGAS inh 85
CC(C)(C)c1ccccc1NC(=O)c1c(O)c2cccc3c2n(c1=O)CC3	Calb FLC 82 (no result: MPTP block)
O=C(Nc1nccs1)c1c(O)c2cccc3c2n(c1=O)CCC3	SKKanGAS inh 100 (no result: MPTP block, CSC inhib)
O=C(NCCc1ccccc1)c1ccccc1C(=O)NCCc1ccccc1	none
O=C1CCC(/C=C/c2ccccc2)=NN1Cc1ccc(Cl)c(Cl)c1	SKKanGAS inh 53
CC(CCc1ccccc1)NS(=O)(=O)c1ccc(Cl)c(C(=O)O)c1 (configuration not stated)	none
CCN(CC)CCOC(=O)c1ccc(NC(=O)c2ccc(Cl)c(S(=O)(=O)N3CCCCCC3)c2)cc1	CSC inhib 77

Compound activity deposited in PubChem BioAssay by several laboratories.
